# Sm TGR inh = blocks Schistosoma mansoni thioredoxin glutathione reductase; Potency, µM (top dose mostly 114 µM), inactives show at the top dose activity change, negative = inhibition, usual class: inhibitors; hit rate 3% among 360,000; purified TGR, DTNB reduction, TNB absorbance 405 nm; Q962Y6; note: potency is the fitted concentration of half-maximal effect; % is set by controls: 0 for no effect and ±100 for the full control effect; nearly all actives have a fitted effect of over 60% in size
#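 TGR 20 nM + NADPH 100 uM (dispensed conc.), cpd preinc 15 min RT; start with NADPH (500 uM addition) then DTNB (15 mM addition). Kinetic TNB absorbance, 405 nm filter. Four-parameter Hill fit across titration.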
# Shiga inhibitor = blocks Shiga toxin action in Vero cells; Vero cells, Shiga toxin protein synthesis inhibition reporter; hit rate 9.2% among 290,000; AID 2315; inhibition, % at 38.7 µM; in the data active = inhibition mostly above about 28%, no sharp cut-off; inactive = mostly below about 43%; note: 0% is about no effect
# LmPK inh = inhibitors of Leishmania mexicana pyruvate kinase; hit rate 0.37% among 290,000; Potency, µM (top dose mostly 57.5 µM), without a hit: at the top dose activity change, negative = inhibition, most hits filed as inhibitors; purified LmPK, Kinase-Glo ATP luminescence, 1 h; note: potency is the fitted concentration of half-maximal effect; % is set by controls: 0 for no effect and ±100 for the full control effect
#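 Purified LmPK (0.1 nM) converted ADP (0.1 mM) to ATP with PEP (0.5 mM) in imidazole buffer pH 7.2 with KCl and MgCl2, 1 h at room temperature. ATP was read by Kinase-Glo luminescence; data normalized to uninhibited and no-enzyme controls.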
# TbPYK inhibitor = T. brucei pyruvate kinase inhibition. Q57TT1. TbPYK enzyme, Kinase-Glo Plus ATP luminescence, 45 min. Potency, µM (doses to about 76.8 µM), for inactives: at the highest dose activity, negative = inhibition, actives largely listed as inhibitors. hit rate 0.12% among 410,000. AID 624173; note: potency is the fitted concentration of half-maximal effect; % is set by controls: 0 for no effect and ±100 for the full control effect; nearly all actives have a fitted effect of over 50% in size
#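 Screened from lowest to highest concentration, compounds were pinned into TbPYK/substrate mixtures, and ADP (130 uM final) was added. Plates sat at room temperature for 45 min prior to Kinase-Glo Plus detection by luminescence.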
# Cycloheximide cs = counter-screen for Shiga toxin inhibitors: cycloheximide protein synthesis inhibition. cell reporter, cycloheximide protein synthesis inhibition counterscreen. max response, %. hit rate 12% among 300,000; in the data active = max response mostly above about 13%, no sharp cut-off; inactive = mostly below about 14%; note: read at 38.3 µM for the half of the compounds with a filed dose; 0% is about no effect
# FBPA Giardia inh = inhibitors of Giardia lamblia fructose-1,6-bisphosphate aldolase. A8B2U2. purified Giardia FBPA. Potency, µM (highest dose often 59.6 µM), without a hit: at the top dose activity, negative = inhibition, actives largely listed as inhibitors. hit rate 0.71% among 290,000. AID 2451; note: potency is the fitted concentration of half-maximal effect; % is set by controls: 0 for no effect and ±100 for the full control effect; nearly all actives have a fitted effect of over 55% in size
# Target sequence (A8B2U2 whole entry, looked up): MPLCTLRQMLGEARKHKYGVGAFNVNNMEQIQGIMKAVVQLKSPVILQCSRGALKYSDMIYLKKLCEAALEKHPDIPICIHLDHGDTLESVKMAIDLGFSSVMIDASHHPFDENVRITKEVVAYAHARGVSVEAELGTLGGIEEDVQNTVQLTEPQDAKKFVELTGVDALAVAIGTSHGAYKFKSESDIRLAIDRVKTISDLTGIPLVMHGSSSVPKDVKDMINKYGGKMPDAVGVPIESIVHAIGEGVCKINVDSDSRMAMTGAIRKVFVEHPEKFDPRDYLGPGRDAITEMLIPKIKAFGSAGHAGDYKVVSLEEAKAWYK
#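 Giardia FBPA (40 nM reagent) was preincubated 10 min at RT with compound (up to 57.5 uM final), then substrate plus GAPDH/TPI/NAD/arsenate coupling system with diaphorase/resazurin was added; resorufin fluorescence (525/598 nm) was read after 20 min.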
# * marks the source's active call; other numbers are inactive results; ? = inconclusive; / = no result given; + = active, no number. Many of the other results were omitted from the sample, so hits are more common in it than they were. Unless noted, calls come from the whole dose curve; as a rule, active = well fitted curve in the direction sought with a large enough effect; inconclusive = small, poorly fitted or top-dose-only effect, or another doubt; inactive = no such curve, though single readings can be large; an effect the other way counts as inactive or inconclusive.
SMILES,Sm TGR inh,Shiga inhibitor,LmPK inh,TbPYK inhibitor,Cycloheximide cs,FBPA Giardia inh
O=C(NC1CCCCCC1)c1cccc(N2CCCC2=O)c1,1%,33*,-15%,-18%,46*,0%
CCOC(=O)Cn1nc(-c2ccccc2)c2cnc3ccc(OCC)cc3c21,-6%,/,/,-1%,/,/
S=C(Nc1ccccc1)N1CCCCCC1,-3%,-6,3%,1%,10,13%
CCc1cc(C(=O)N2CCCC(CNC(=O)c3ccc(-c4ccccc4)cc3)C2)no1 (configuration not stated),10%,15,-8%,0%,14*,-9%
Cc1occc1C(=O)N(C)Cc1nc(-c2ccc(Cl)cc2)no1,?,24,0%,1%,9,1%
O=C(O)c1cccc(Nc2cc(Cl)c3nonc3c2[N+](=O)[O-])c1,0.35µM*,-20,3%,2%,-2,-5%
O=C(Nc1ccccc1)c1ccc(COc2ccccc2)cc1,/,27,-13%,0%,10,3%
CCn1c(=O)n(C2=C(CO)CN(CC3CCCCCCC3)CC2)c2ccccc21,/,-7,/,/,-9,-7%
Cc1ccc(-c2ccc(C3C(C#N)=C(N)Oc4n[nH]c(C)c43)o2)cc1 (configuration not stated),-16%,50*,-7%,-6%,32*,0%
Cc1ccc(-n2ncc3c(=O)n(CC#N)cnc32)cc1C,-5%,40,-2%,4%,65*,-6%
COc1ccc2sc(C)[n+](C)c2c1,4%,-13,4%,-21%,-2,-2%
CCc1ccc(NS(=O)(=O)c2ccc3[nH]cc(C(=O)N(C)Cc4ccco4)c(=O)c3c2)cc1,-8%,-13,2%,-2%,-4,-5%
COc1ccc(CCN(C)CCc2ccc(OC)c(OC)c2)cc1OC,/,/,/,0%,/,-3%
O=[N+]([O-])C(Br)(CO)CO,/,/,/,10µM*,/,/
N#CC(CCc1ccccc1[N+](=O)[O-])(CCc1ccccc1[N+](=O)[O-])C(N)=O,/,/,/,-12%,/,/
Cc1cccc(NCc2ccc(O)c3ncccc23)c1C,0.11µM*,1,21%,-17%,1,1%
COc1cc(CCC(=O)Nc2cnc3ccccc3c2)cc(OC)c1OC,5%,-4,4%,-2%,5,-3%
c1ccc2c(c1)oc1c(N3CCOCC3)ncnc12,-24%,3,-1%,0%,9.8*,13%
N=C1C(c2nc3ccccc3s2)=C(O)CN1Cc1ccccc1,4%,+,-3%,1%,30*,-1%
COc1ccc(NC(=O)/C=C/c2ccc(Br)o2)cn1,11µM*,86*,0%,-30%,20*,?
Cc1cnc(NC(=O)CSc2ccccc2)s1,10%,41,4%,5%,30*,-3%
O=C(O)c1ccc(C=NN2CCCCCC2)cc1,/,/,/,-1%,/,/
Cc1cc(NC(=O)c2cc(C3CC3)on2)no1,1%,73*,-1%,-8%,40*,5%
N#Cc1ccccc1NC(=O)c1ccc2c(Cl)c3c(nc2c1)CCCC3,-11%,91*,4%,2%,53*,1%
c1ccc(Nc2cccc(Nc3ccccc3)n2)cc1,2.8µM*,55*,5%,3%,34*,-21%

# From PubChem
